Results published in the supplement of paper PMC4206461.
Unmarked numbers belong to inactive results.

tested on: Pseudomonas aeruginosa PA14 dppBCDF deletion mutant; test: respiration area under curve with compound as sole nitrogen source, 24 h (OmniLog AUC (arbitrary units)); higher = more respiration / better utilisation as nitrogen source, active = 2000 or more; extreme values may be limits of the assay
Experimental: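 Biolog Phenotype MicroArray plates PM6-PM8: each di/tripeptide is the sole nitrogen source. Tetrazolium reduction was read in the OmniLog every 15 min for 24 h at 37°C and summarised as area under the respiration curve (arbitrary units). Values below 2000 count as no respiration. Strain is the dipeptide ABC transporter deletion mutant.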

Compound | respiration area under curve
CSCC[C@H](N)C(=O)N[C@@H](Cc1ccccc1)C(=O)O (plate: PM7) | 85
NCC(=O)N[C@H](CC(=O)O)C(=O)O (plate: PM8) | 0
CC(C)[C@H](N)C(=O)N[C@@H](CCC(=O)O)C(=O)O (plate: PM8) | 0
CC(C)[C@H](N)C(=O)N[C@@H](Cc1ccccc1)C(=O)O (plate: PM8) | 3500 (active)
C[C@H](N)C(=O)NCC(=O)O (plate: PM6) | 3630 (active)
C[C@H](N)C(=O)N[C@H](C(=O)O)[C@@H](C)O (plate: PM6) | 1650
NC(=O)CC[C@H](NC(=O)[C@@H](N)CCCN=C(N)N)C(=O)O (plate: PM6) | 9270 (active)
CSCCC(NC(=O)C(N)C(C)C)C(=O)O (stereo not given) (plate: PM8) | 397
CC[C@H](C)[C@H](NC(=O)[C@@H](N)Cc1ccccc1)C(=O)O (plate: PM7) | 6010 (active)
CC(C)[C@H](NC(=O)[C@@H](N)Cc1ccccc1)C(=O)O (plate: PM8) | 3510 (active)
CC(C)C[C@@H](N)C(=O)N[C@H](CC(C)C)C(=O)O (plate: PM8) | 0
O=C(O)[C@H](Cc1c[nH]c2ccccc12)NC(=O)[C@@H]1CCCN1 (plate: PM8) | 358
C[C@H](NC(=O)CNC(=O)CN)C(=O)O (plate: PM8) | 102
CC(C)C[C@H](N)C(=O)N[C@@H](CO)C(=O)O (plate: PM7) | 11800 (active)
NC(=O)C[C@H](N)C(=O)N[C@@H](CCC(=O)O)C(=O)O (plate: PM6) | 1590
N[C@@H](CCC(=O)O)C(=O)N[C@@H](CC(=O)O)C(=O)O (plate: PM6) | 0
NC(N)=NCCC[C@H](N)C(=O)N[C@@H](Cc1ccccc1)C(=O)O (plate: PM6) | 8100 (active)
N[C@@H](CCC(=O)O)C(=O)N[C@@H](Cc1ccc(O)cc1)C(=O)O (plate: PM6) | 44
C[C@H](N)C(=O)N[C@@H](CCC(=O)O)C(=O)O (plate: PM6) | 3750 (active)
CC[C@H](C)[C@H](N)C(=O)N[C@@H](CC(C)C)C(=O)O (plate: PM8) | 924

Compound | respiration area under curve
C[C@H](N)C(=O)N[C@@H](CC(N)=O)C(=O)O (plate: PM6) | 6980 (active)
C[C@@H](O)[C@H](NC(=O)CN)C(=O)O (plate: PM6) | 15.8
N[C@@H](Cc1ccccc1)C(=O)N[C@@H](CO)C(=O)O (plate: PM7) | 1830
CC(C)C[C@H](NC(=O)[C@@H](N)CC(C)C)C(=O)O (plate: PM6) | 1380
CC(C)[C@H](NC(=O)[C@@H](N)Cc1ccc(O)cc1)C(=O)O (plate: PM8) | 5040 (active)
N[C@@H](Cc1ccccc1)C(=O)NCC(=O)O (plate: PM7) | 872
NCC(=O)N[C@H](CO)C(=O)O (plate: PM8) | 0
CC[C@H](C)[C@H](NC(=O)[C@@H](N)Cc1ccc(O)cc1)C(=O)O (plate: PM8) | 5950 (active)
CC(C)[C@H](NC(=O)[C@@H](N)Cc1c[nH]c2ccccc12)C(=O)O (plate: PM8) | 0
CC(C)C[C@H](NC(=O)[C@@H]1CCCN1)C(=O)O (plate: PM7) | 626
C[C@H](N)C(=O)N[C@@H](C)C(=O)N[C@@H](C)C(=O)O (plate: PM8) | 6480 (active)
NC(N)=NCCC[C@H](N)C(=O)N[C@@H](CO)C(=O)O (plate: PM6) | 8440 (active)
CC[C@H](C)[C@H](N)C(=O)N1CCC[C@H]1C(=O)O (plate: PM6) | 0
C[C@H](N)C(=O)N[C@@H](CCCN=C(N)N)C(=O)O (plate: PM6) | 9770 (active)
CC(C)[C@H](NC(=O)[C@H](C)N)C(=O)O (plate: PM8) | 700
N[C@@H](Cc1c[nH]c2ccccc12)C(=O)N[C@@H](CCC(=O)O)C(=O)O (plate: PM7) | 0
NCC(=O)N[C@@H](Cc1ccc(O)cc1)C(=O)O (plate: PM6) | 216
NC(=O)CC[C@H](NC(=O)[C@@H](N)CO)C(=O)O (plate: PM8) | 558
NCC(=O)N[C@@H](CC(=O)O)C(=O)O (plate: PM8) | 6.75
N[C@@H](Cc1ccccc1)C(=O)N1CCC[C@H]1C(=O)O (plate: PM7) | 1.5
